Measurements reported in PubChem BioAssay (NCI).
Compounds without any hit were thinned out: in the full panel of roughly 83,000, 20% have a hit.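 Treatment: one concentration, 48 hours, 96-well format. Scoring: percent growth, with anything below 10 considered active.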 The source made the active and inactive calls.

How the values were obtained:
Assay in all cases: NCI-60 one-dose screen, 48 h (100 = growth as untreated, 0 = no growth, -100 = all killed)
Conditions in all cases: 10 µM unless noted
EKVX NSCLC = test system: EKVX NSCLC
SN12C renal = test system: SN12C renal
UO-31 renal = test system: UO-31 renal
TK-10 renal = test system: TK-10 renal
ACHN renal = test system: ACHN renal
CAKI-1 renal = test system: CAKI-1 renal
A498 renal = test system: A498 renal
CCRF-CEM leukemia = test system: CCRF-CEM leukemia
MOLT-4 leukemia = test system: MOLT-4 leukemia

Measured: growth

Cc1cc([C@@H](C)Nc2ccccc2C(=O)O)c2nc(N3CCOCC3)cc(=O)n2c1
inactive: EKVX NSCLC 61.7% | SN12C renal 44.1% | UO-31 renal 15.7% | TK-10 renal 42.6% | ACHN renal 46.3% | CAKI-1 renal 18.9% | CCRF-CEM leukemia 23.5% | MOLT-4 leukemia 20.6%
active: A498 renal -36.7%

Cn1cc(-c2cnn3c(N)c(Br)c([C@@H]4CCCNC4)nc23)cn1
inactive: EKVX NSCLC 58.7% | SN12C renal 37.6% | UO-31 renal 28% | TK-10 renal 33.4% | ACHN renal 19.8% | CAKI-1 renal 17.3% | CCRF-CEM leukemia 19.9%
active: A498 renal -8.93% | MOLT-4 leukemia 7.79%

COC1CCC(N2C(=O)CNc3ncc(-c4ccc(C(C)(C)O)nc4)nc32)CC1 (stereo not drawn)
active: SN12C renal 7.07% | UO-31 renal -10.7% | TK-10 renal -13.4% | ACHN renal 7.04% | CAKI-1 renal -1.6% | A498 renal -23.8% | MOLT-4 leukemia 0.972%
inactive: EKVX NSCLC 10.9% | CCRF-CEM leukemia 11.4%

CCOc1cc2ncc(C#N)c(Nc3ccc(OCc4ccccn4)c(Cl)c3)c2cc1NC(=O)/C=C/CN(C)C
inactive: EKVX NSCLC 20.7% | A498 renal 34.7% | MOLT-4 leukemia 19.9%
active: SN12C renal -62.8% | UO-31 renal -85% | TK-10 renal 5.99% | ACHN renal -56% | CAKI-1 renal 5.2% | CCRF-CEM leukemia 3.88%

O=C(Nc1cccc(Cl)c1)Nc1ncc(CCNc2ncnc3ccsc23)s1
active: MOLT-4 leukemia -4.94%
inactive: EKVX NSCLC 34.5% | SN12C renal 53.7% | UO-31 renal 27.5% | TK-10 renal 28.9% | ACHN renal 26.8% | CAKI-1 renal 21.7% | A498 renal 29.3% | CCRF-CEM leukemia 10.1%

CCCNC(=O)c1cn2ncnc(Nc3cc(C(=O)NC4CC4)ccc3C)c2c1C
inactive: EKVX NSCLC 87.2% | SN12C renal 88.4% | UO-31 renal 45.2% | TK-10 renal 104% | ACHN renal 58.6% | CAKI-1 renal 67.6% | A498 renal 56.9% | CCRF-CEM leukemia 73.9% | MOLT-4 leukemia 92.6%

CC(=O)OC(C(=O)c1ccccc1)c1ccccc1 (stereo not drawn)
inactive: EKVX NSCLC 109% | SN12C renal 94.6% | UO-31 renal 75.6% | TK-10 renal 94.6% | ACHN renal 101% | CAKI-1 renal 91.7% | A498 renal 95.9% | CCRF-CEM leukemia 104% | MOLT-4 leukemia 102%

C[C@@H]1COCCN1c1cc(C2([S@](C)(=N)=O)CC2)nc(-c2ccnc3[nH]ccc23)n1
inactive: EKVX NSCLC 54.2% | SN12C renal 41% | UO-31 renal 13.2% | TK-10 renal 42.9% | CAKI-1 renal 28.9%
active: ACHN renal 7.85% | A498 renal -21.2% | CCRF-CEM leukemia 7.78% | MOLT-4 leukemia 7.26%

Cc1ccc(N)cc1CN1C(=O)c2ccccc2C1=O
inactive: EKVX NSCLC 105% | SN12C renal 103% | UO-31 renal 70.1% | TK-10 renal 88.3% | ACHN renal 106% | CAKI-1 renal 105% | A498 renal 96.5% | CCRF-CEM leukemia 92.4% | MOLT-4 leukemia 94.9%

C/C(=C(/c1ccc(Cl)cc1)c1ccc(OCCN2CCCCCC2)cc1)c1ccccc1
inactive: EKVX NSCLC 70.2% | SN12C renal 87.6% | UO-31 renal 70.9% | TK-10 renal 101% | ACHN renal 96.3% | CAKI-1 renal 96.9% | A498 renal 86% | CCRF-CEM leukemia 68.9% | MOLT-4 leukemia 82%

COc1ccc(C(=O)c2cc(OC)c(OC)c(OC)c2)cc1/C=C/C(=O)c1ccc(F)cc1
active: ACHN renal -70.3% | CCRF-CEM leukemia 2.64% | MOLT-4 leukemia 0.641%
inactive: EKVX NSCLC 90.1% | SN12C renal 64.7% | UO-31 renal 56.3% | TK-10 renal 82.9% | CAKI-1 renal 81.5% | A498 renal 80.9%

CC(=O)c1cnc2ccc(-c3cc(Cl)c(O)c(Cl)c3)nc2c1NC1CCC(CN(C)C)CC1 (stereo not drawn)
active: EKVX NSCLC -15.9% [2.5 µM] | SN12C renal -7.95% [2.5 µM] | UO-31 renal -33.1% [2.5 µM] | TK-10 renal -59.7% [2.5 µM] | ACHN renal -0.784% [2.5 µM] | CAKI-1 renal -49.4% [2.5 µM] | A498 renal -88% [2.5 µM] | CCRF-CEM leukemia 1.45% [2.5 µM] | MOLT-4 leukemia -36.4% [2.5 µM]

COc1ccc2c(OCc3nnc4ccc(-c5ccccc5)nn34)ccnc2c1
inactive: EKVX NSCLC 104% [2.5 µM] | SN12C renal 104% [2.5 µM] | UO-31 renal 74.6% [2.5 µM] | TK-10 renal 93.7% [2.5 µM] | ACHN renal 97.2% [2.5 µM] | CAKI-1 renal 74.6% [2.5 µM] | A498 renal 89.1% [2.5 µM] | CCRF-CEM leukemia 102% [2.5 µM] | MOLT-4 leukemia 72.7% [2.5 µM]

CNC(=O)c1nn(C)c2c1C(C)(C)Cc1cnc(Nc3ccc(N4CCN(C)CC4)cc3)nc1-2
active: EKVX NSCLC 5.74% | UO-31 renal -8.73% | TK-10 renal -12.5% | ACHN renal 9.62% | CAKI-1 renal 7.68% | A498 renal -61.6% | MOLT-4 leukemia 2.29%
inactive: SN12C renal 11.3% | CCRF-CEM leukemia 10.4%

CN1CCC(COc2cnc(-c3cccc(Cn4nc(-c5cccc(C#N)c5)ccc4=O)c3)nc2)CC1
inactive: EKVX NSCLC 58.6% | SN12C renal 82.2% | UO-31 renal 77.8% | TK-10 renal 102% | ACHN renal 74.4% | CAKI-1 renal 79% | A498 renal 95.1% | CCRF-CEM leukemia 34.7% | MOLT-4 leukemia 55.2%

Cc1cccc(Cl)c1NC(=O)c1cnc(Nc2cc(N3CCOCC3)cc(N3CCOCC3)c2)s1
inactive: EKVX NSCLC 33.1% | SN12C renal 30% | CCRF-CEM leukemia 63.2% | MOLT-4 leukemia 27.8%
active: UO-31 renal -0.169% | TK-10 renal -65.2% | ACHN renal -7.5% | CAKI-1 renal -37.8% | A498 renal -22.6%

O=C(CNc1nnc(-c2ccc(Cl)cc2)o1)Nc1ccc(-c2nc3ccccc3s2)cc1
inactive: EKVX NSCLC 104% | SN12C renal 94.5% | UO-31 renal 73.3% | TK-10 renal 91.7% | ACHN renal 112% | CAKI-1 renal 100% | A498 renal 82% | CCRF-CEM leukemia 53.3% | MOLT-4 leukemia 33.2%

C[C@@]1(C(=O)Nc2ccc(F)nc2)CCCN1c1nc(Nc2cc(C3CC3)[nH]n2)c2cccn2n1
inactive: EKVX NSCLC 46.2% | SN12C renal 34.6% | TK-10 renal 35.9% | ACHN renal 25.7% | CCRF-CEM leukemia 44% | MOLT-4 leukemia 30.3%
active: UO-31 renal 2.07% | CAKI-1 renal -17.7% | A498 renal -41.7%

O=C(CNc1nc2ccccc2s1)Nc1ccc(-c2nc3ccccc3s2)cc1
inactive: EKVX NSCLC 110% | SN12C renal 103% | UO-31 renal 80.5% | TK-10 renal 96.7% | ACHN renal 107% | CAKI-1 renal 100% | A498 renal 93.8% | CCRF-CEM leukemia 111% | MOLT-4 leukemia 84.2%

COc1cc2ncnc(Nc3cccc(Cl)c3F)c2cc1OC(=O)N1CCN(C)C[C@H]1C
inactive: EKVX NSCLC 57.8% | SN12C renal 50.1% | UO-31 renal 41.6% | TK-10 renal 28.1% | ACHN renal 19.5% | CAKI-1 renal 43.2% | A498 renal 82.8% | CCRF-CEM leukemia 74.7% | MOLT-4 leukemia 67.7%

CCc1cc2c(cc1N1CCC(N3CCOCC3)CC1)C(C)(C)c1[nH]c3cc(C#N)ccc3c1C2=O
inactive: EKVX NSCLC 15.9% | CCRF-CEM leukemia 22.4% | MOLT-4 leukemia 25.4%
active: SN12C renal -14.9% | UO-31 renal -67.2% | TK-10 renal -12.1% | ACHN renal -27.3% | CAKI-1 renal -46.7% | A498 renal -37.1%

CC1(COc2ccc3c(c2)ncn3-c2ccc3cccc(N4CCC(N)CC4)c3n2)COC1
active: UO-31 renal -3.3% | ACHN renal 2.83% | CCRF-CEM leukemia 2.15% | MOLT-4 leukemia -4.11%
inactive: EKVX NSCLC 34.6% | SN12C renal 32.4% | TK-10 renal 32% | CAKI-1 renal 22.9% | A498 renal 85.1%

S=C(NCc1ccc2c(c1)OCO2)N1CCN(c2ncnc3c2oc2ccccc23)CC1
inactive: EKVX NSCLC 38.8% | SN12C renal 50.8% | UO-31 renal 11.9% | ACHN renal 19.6% | CAKI-1 renal 28% | A498 renal 19.8% | CCRF-CEM leukemia 22.5%
active: TK-10 renal -3% | MOLT-4 leukemia 5.79%

Cc1cc(C(=O)Nc2cc(Oc3ccc4nc(NC(=O)C5CC5)cn4n3)ccc2C)n(C)n1
active: A498 renal -39.2%
inactive: EKVX NSCLC 58.8% | SN12C renal 37.8% | UO-31 renal 14.4% | TK-10 renal 27.4% | ACHN renal 37.3% | CAKI-1 renal 23.8% | CCRF-CEM leukemia 29.9% | MOLT-4 leukemia 32.6%

COc1cc(CCc2cc(NC(=O)c3ccc(N4C[C@@H](C)N[C@@H](C)C4)cc3)n[nH]2)cc(OC)c1
inactive: EKVX NSCLC 84.7% | SN12C renal 31.1% | TK-10 renal 57.6% | ACHN renal 39.5% | CAKI-1 renal 20.4% | CCRF-CEM leukemia 29.6% | MOLT-4 leukemia 10.6%
active: UO-31 renal 9.25% | A498 renal -1.03%

CNC(=O)CN1CCC(Oc2cc3c(Nc4cccc(Cl)c4F)ncnc3cc2OC)CC1
inactive: EKVX NSCLC 32.1% | SN12C renal 42.7% | UO-31 renal 26.3% | CAKI-1 renal 10.6% | A498 renal 44.2% | CCRF-CEM leukemia 64.7% | MOLT-4 leukemia 51.7%
active: TK-10 renal 1.03% | ACHN renal 8.22%

Oc1ccc(C(c2ccc(O)cc2)C(Cl)(Cl)Cl)cc1
inactive: EKVX NSCLC 82.5% | SN12C renal 84.8% | UO-31 renal 75.3% | TK-10 renal 105% | ACHN renal 92.3% | CAKI-1 renal 105% | A498 renal 87.5% | CCRF-CEM leukemia 76.5% | MOLT-4 leukemia 70.5%
